Sampled rows, rich in hits. Any-hit rate of the full collection: about 2.4%.
ATXN2 expr inh = inhibitors of ATXN2 expression. HEK-293 ATXN2-luciferase reporter, luminescence, 24 h. Potency, µM (titrated, usually from 57 µM), inactives show top-dose activity change, negative = inhibition, actives largely listed as inhibitors. 0.72% of 360,000 active. AID 1745845; further: on the % scale 0 is the no-effect control and ±100 the full control effect; nearly all actives have a fitted effect of over 55% in size
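ATXN2-luciferase reporter cells (luciferase flanked by upstream and downstream ATXN2 gene portions) were treated 24 h at 37 °C with compounds at up to 57 uM. SteadyGlo luminescence gave expression; GF-AFC fluorescence gave viability.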
ATXN viability = viability counter-screen for ATXN expression inhibitors; 0.49% of 400,000 active; Potency, µM (highest dose often 56.7 µM), actives largely listed as cytotoxic; S2 cells (HEK-293 line with an ATXN2-luciferase reporter) viability, CellTiter-Fluor protease fluorescence, 24 h; AID 651635; further: nearly all actives have a fitted effect of over 40% in size
HepG2 tox = counter-screen for TGF-b inhibitors: cytotoxicity in HepG2 cells | HepG2 CAGA-GFP viability, ATP luminescence, 18 h | Potency, µM (highest dose often 46.1 µM), for inactives: at the highest dose activity change, negative = cytotoxicity, most hits filed as cytotoxic | 0.76% of 410,000 active
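HepG2 CAGA-GFP cells (1000/well, DMEM with 1% FBS) received compound, then TGF-beta at 500 pg/mL final, and were incubated 18 hours at 37 degrees C. Viability was read by CellTiter-Glo luminescence. Media-only wells were set as complete cell-killing and DMSO as no toxicity.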
TGFb SMAD3 inh = TGF-b pathway inhibition | HepG2 CAGA-GFP TGF-b/SMAD3 reporter, GFP fluorescence, 18 h; TGF-beta stimulated, 500 pg/mL final | Potency, µM (series often up to 46.1 µM), for inactives: at the highest dose activity, negative = inhibition, actives largely listed as inhibitors | 1.2% of 410,000 active | AID 588855; further: on the % scale 0 is the no-effect control and ±100 the full control effect; nearly all actives have a fitted effect of over 65% in size
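HEPG2 CAGA-GFP, 1000 cells/well; 2 h settle, 37 C; cpd via pin tool; TGF-b 500 pg/mL final; 18 h, 37 C; GFP imaging ex488/em500-530; %Activity normalised to -TGF-b and +DMSO controls; CRC fit, curve class.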
Apoferritin bind = candidate novel general anesthetic via apoferritin binding; AID 485281; apoferritin/1-aminoanthracene competitive binding, fluorescence; Potency, µM (series often up to 77.5 µM), for the others: at the highest dose activity change, negative = displacement, usual class: inhibitors; 0.074% of 350,000 active; further: on the % scale 0 is the no-effect control and ±100 the full control effect; nearly all actives have a fitted effect of over 20% in size
Target sequence (P02791 2-175 limits assumed): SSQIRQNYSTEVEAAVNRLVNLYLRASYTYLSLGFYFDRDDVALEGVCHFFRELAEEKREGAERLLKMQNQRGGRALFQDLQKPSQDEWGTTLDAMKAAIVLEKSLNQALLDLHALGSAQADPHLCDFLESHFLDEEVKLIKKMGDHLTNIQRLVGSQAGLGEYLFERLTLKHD
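Horse-spleen apoferritin (10 uM) was mixed with 50% saturated 1-aminoanthracene in PBS, exposed to compounds for 10 min at room temperature, and read for fluorescence (ex 380 nm, em 535 nm). Competitive displacement was fitted with a four-parameter Hill equation.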
* = called active by the depositor; ! = repeats disagree; [ ] = dose if it differs, or a comment. The call rests on the fitted dose curve; in most records, active means well fitted curve in the direction sought with a large enough effect; inconclusive means small, poorly fitted or top-dose-only effect, or another doubt; inactive means no such curve, though single readings can be large; an effect the other way counts as inactive or inconclusive. Potency means the concentration at half of the fitted maximal effect.

CCCCCCCCCC[n+]1cccc2c3ccccc3ccc21 was read as ATXN2 expr inh 0.67µM*, ATXN viability inconclusive, HepG2 tox 11µM*, TGFb SMAD3 inh 13µM* and Apoferritin bind -2%.
Cc1cccc(/C=C/c2onc(C)c2[N+](=O)[O-])n1 was read as ATXN2 expr inh inconclusive, ATXN viability 18µM*, HepG2 tox -166% and TGFb SMAD3 inh 0%.
O=C(c1ccc(Cl)cc1)N1CCC2CC1c1cc(-c3ccccc3)ccc12 (stereo not given) was read as ATXN2 expr inh -12%, ATXN viability inactive, HepG2 tox -17% and TGFb SMAD3 inh 20µM*.
`CCc1ccc(C2Sc3ccccc3NC3=C2C(=O)c2ccccc23)cc1` (stereo not given) gave ATXN2 expr inh -37%, ATXN viability 28µM*, HepG2 tox -33%, TGFb SMAD3 inh 11µM* and Apoferritin bind inconclusive.
Screening CC(C)(C)c1ccc(C(=O)CC(Sc2ccc(Cl)cc2)C(=O)O)cc1 (stereo not given) returned ATXN2 expr inh inconclusive, HepG2 tox 16µM*, TGFb SMAD3 inh inconclusive and Apoferritin bind inconclusive.
`c1ccc(CNc2nc(NCCOc3ccccc3)c3sccc3n2)cc1` gave ATXN2 expr inh 28µM*, HepG2 tox 11µM* and TGFb SMAD3 inh inconclusive.
Screening CC(C)c1ccc(C(=O)N2CCCCC2c2cc(C(=O)Nc3ccncc3)no2)cc1 (stereo not given) returned ATXN2 expr inh -17%, ATXN viability inactive, HepG2 tox -12% and TGFb SMAD3 inh 4%.
Nc1[nH]c(=S)[nH]c(=O)c1N=O was read as HepG2 tox -26% and TGFb SMAD3 inh 5%.
`C/C(CC1CC2=C(CC1(C)C)C(C)(C)CCC2)=N\NC(N)=S` (stereo not given) gave ATXN2 expr inh inconclusive, HepG2 tox 11µM*, TGFb SMAD3 inh 7.9µM* and Apoferritin bind inconclusive.
Screening CC(C)c1cc(C(C)C)c(S(=O)(=O)Nc2cccc3cccnc23)c(C(C)C)c1 returned Apoferritin bind 25%.
For COc1cc(S(N)(=O)=O)cc(C(=O)O)c1OC the results were ATXN2 expr inh 4% and ATXN viability inactive.
Screening COc1cccc(C(=O)NCC(=O)OCC(=O)Nc2ncc(Cl)cc2Cl)c1 returned ATXN2 expr inh 10%, ATXN viability inactive, HepG2 tox 10µM*, TGFb SMAD3 inh 40% and Apoferritin bind -13%.
`COc1ccc(C(=O)/C=C/c2ccc(OC(=O)c3cc(OC)c(OC)c(OC)c3)cc2)cc1` gave ATXN2 expr inh -21%, ATXN viability inconclusive, HepG2 tox -30%, TGFb SMAD3 inh -28% and Apoferritin bind -2%.
Screening CCOC(=O)N1CCN(S(=O)(=O)c2ccc(C(=O)NNc3nc4c(C)cccc4s3)cc2)CC1 returned ATXN2 expr inh inconclusive, ATXN viability inactive, HepG2 tox -31%, TGFb SMAD3 inh inconclusive and Apoferritin bind -2%.
Screening CCOC(=O)Cc1nnc(NC(=O)Nc2ccccc2)s1 returned ATXN2 expr inh 2%, ATXN viability inactive, HepG2 tox 3%, TGFb SMAD3 inh 5% and Apoferritin bind -15%.
For Cc1ccc2c(c1)Oc1ccc(NC(=O)CCl)cc1C(=O)N2 the results were ATXN2 expr inh inconclusive, ATXN viability 10µM*, HepG2 tox 8.9µM*, TGFb SMAD3 inh 14µM* and Apoferritin bind -4%.
Screening Cc1ccc(S(=O)(=O)/N=C2/C=C(Sc3ncn[nH]3)C(=O)c3ccccc32)cc1 returned ATXN2 expr inh inconclusive, ATXN viability inconclusive, HepG2 tox 2µM*, TGFb SMAD3 inh 1µM* and Apoferritin bind -21%.
Screening c1ccc(CNCCC(Cc2ccccc2)c2ccco2)cc1 (stereo not given) returned ATXN2 expr inh -4%, ATXN viability inactive, HepG2 tox 1%, TGFb SMAD3 inh 20µM* and Apoferritin bind 1%.
For Cc1cccc(Cn2c(SCc3ccc(C(=O)NCCc4ccccc4)cc3)nc3ccncc32)c1 the results were ATXN2 expr inh -29%, ATXN viability inconclusive, HepG2 tox -52%, TGFb SMAD3 inh 7.9µM* and Apoferritin bind 42%.
CCCCN(CCCC)C(=S)[S-].CCCCN(CCCC)C(=S)[S-].[Zn+2] was read as ATXN viability 8.9µM*.
For CCN(CCNCC(O)COc1ccccc1C(C)C)c1cccc(C)c1 (stereo not given) the results were ATXN2 expr inh inconclusive, HepG2 tox 16µM*, TGFb SMAD3 inh inconclusive and Apoferritin bind -1%.
`CCOc1ccccc1-c1nnc2n1N=C(c1cc(OC)ccc1OC)CS2` gave Apoferritin bind -20%.
COc1cc(-c2nc3nc(C)cc(C)n3c2Nc2ccc(Cl)cc2)ccc1O was read as HepG2 tox -40%, TGFb SMAD3 inh 13µM* and Apoferritin bind 2%.
Screening O=C(O)c1cc(=O)c2c3nc4ccccc4oc-3cc(=O)c2[nH]1 returned HepG2 tox 3% and TGFb SMAD3 inh -4%.
COc1ccc(Nc2nnc(-c3ccccc3)c3ccccc23)cc1C(=O)N1CCCCC1 was read as ATXN2 expr inh 0%, ATXN viability inactive, HepG2 tox -12%, TGFb SMAD3 inh -27% and Apoferritin bind 1%.
For COc1ccc(-c2nc(Cn3c(SCc4ccc(C)cc4)nc4cccnc43)c(C)o2)cc1OC the results were HepG2 tox -32%, TGFb SMAD3 inh 10µM* and Apoferritin bind -8%.
For O=C1CN(C(=O)COc2ccc(Cl)cc2)C(c2ccccc2)c2cc(Br)ccc2N1 (stereo not given) the results were ATXN2 expr inh inconclusive, ATXN viability inconclusive, HepG2 tox -18%, TGFb SMAD3 inh inconclusive and Apoferritin bind -4%.
CC1=NN(c2ccccc2)C(=O)/C1=C/C=C/c1ccc(N(C)C)cc1 was read as HepG2 tox -2%, TGFb SMAD3 inh -3% and Apoferritin bind -15%.
For O=C(CSc1nccc(-c2cccs2)n1)Nc1ccc(F)c(Cl)c1 the results were ATXN viability inactive, HepG2 tox -46%, TGFb SMAD3 inh 13µM* and Apoferritin bind -8%.
CC(=O)NC(C)c1ccc(Oc2ccc(OC(C)C)cc2)cc1 (stereo not given) was read as ATXN2 expr inh 11%.
`Cc1cc([N+](=O)[O-])ccc1NCc1ccc2ccccc2c1` gave ATXN2 expr inh 5%, ATXN viability inactive, HepG2 tox -7%, TGFb SMAD3 inh 20µM* and Apoferritin bind inconclusive.
Screening Cc1ccc2c(C)c(C(=O)N(Cc3ccccc3)C3CCS(=O)(=O)C3)oc2c1 (stereo not given) returned ATXN2 expr inh -9%, ATXN viability inactive, HepG2 tox -4%, TGFb SMAD3 inh 9% and Apoferritin bind -3%.

Source: PubChem
